Publication PMC12136788
Positions count from the first letter of the chain named. The full ranking holds about 5,800 sequences; the median of “enrichment r” is about 0.54, and the highest 2% start at about 16. Many of the other results were omitted from the sample, so the highest values are more common in it than they were.

B1: chr11:62152232:62152344:+|3pUTR|ENSG00000149503|unk|FALSE|unique (ssRNA)
RNA: GGGAGUUCUACAGUCCGACGAUCUGCUCUGUAAAUAGUUGUUUUAAUUUAGCUGAAUGUUAGCAUUUUAGUCUUUGGCAUUUUAGCGUUUGGGAGGUAGAUUAAUAAAGUAUAUUCCUUCAAGCCUGCUGUUGAUACCAUGAACAACAGAGGAUUGAGCAUCA
B2: ENSG00000071054:stop:overlap|stop_codon|ENSG00000071054|stop_codon|NA|stop_codon (ssRNA)
RNA: GGGAGUUCUACAGUCCGACGAUCCUGGUGGCAGCAGUCAGGUUUAUUUCAUGACCUUAGGCAGGACUUCUCUUCUGAGCUGGUAGAAGCAGUGUGAUCCAGGGAUUACUGGCCUCCAGAGUCUUCAAGAUCCUGAGAACUUGGCAACAGAGGAUUGAGCAUCA
B3: chr5:136976780:136976881:-|3pUTR|ENSG00000152377|msi1|total|mutant (ssRNA)
RNA: GGGAGUUCUACAGUCCGACGAUCCUUAAAUCCGCAUGUUCCAAUCCAGUCGGCAUUGCCUGAAUACAGCCGCAUCAUACCUACCGUUGGUCUCCGAUAAGAAAUGAACUACUUGAUACCGCAAAGUCCUUUGGCUUCGUAAAUCAACAGAGGAUUGAGCAUCA
B4: chr11:62152232:62152344:+|3pUTR|ENSG00000149503|unk|total|mutant (ssRNA)
RNA: GGGAGUUCUACAGUCCGACGAUCUGCUCUGUAAACCGUUGUUUUAAUUCCGCUGAAUGUCCGCAUUUCCGUCUUUGGCAUUUCCGCGUUUGGGAGGCCGAUUAAUAAAGUAUAUUCCUUCAAGCCUGCUGUUGAUACCAUGAACAACAGAGGAUUGAGCAUCA
B5: ENSG00000198589:be:win_9701|3pUTR|ENSG00000198589|bound_else_gene|NA|bound_elsewhere_windowed (ssRNA)
RNA: GGGAGUUCUACAGUCCGACGAUCCAAGGAUUUGGAAUGAACAAUUCAGUUUGACAGAAAAAGCUGAAUAAAAUGGCAUCUGUAAUUGAAUUGUUGGAAAUGCCUUUUUUGCUCCUAAAUUUUAAACAUCAUUAAUAAAAUAAUCAACAGAGGAUUGAGCAUCA
B6: ENSG00000013293:stop:overlap|stop_codon|ENSG00000013293|stop_codon|NA|stop_codon (ssRNA)
RNA: GGGAGUUCUACAGUCCGACGAUCAACACAAACAGAACUCAGAGGCCCUGAUUGCAAAUGAUGAGUUAGAUUACUCUCCAGAGUAGGAGAAACACACAAGUGGGUAGAAAUGGUGAUGACUGAUUUUCAGUAACUUAACCUGUGCAACAGAGGAUUGAGCAUCA
B7: chrX:85861749:85861850:-|3pUTR|ENSG00000188419|msi1|total|mutant (ssRNA)
RNA: GGGAGUUCUACAGUCCGACGAUCCUAAUUUAAAAUUUCAGAAAAUGCUAUUAAAGAAUUUUGAUUCAAGUAUUUAAACUGUUCCGUUAUGCAUGCUUCUUAUUAACCGAAAAUGAUAAUACCAUUCCGUUCCGUGAUCAGUAUCAACAGAGGAUUGAGCAUCA
B8: chr5:136976780:136976881:-|3pUTR|ENSG00000152377|msi1|FALSE|unique (ssRNA)
RNA: B3 RNA with C31U, C32A, C69U, C70A, C83U, C84A, C93U, C94A, C118U, C119A
B9: chr8:9779869:9779970:+|3pUTR|ENSG00000173273|msi1|FALSE|unique (ssRNA)
RNA: GGGAGUUCUACAGUCCGACGAUCGGAAUUUCUAGCUUUUCAAGCAGCAUAAGUAGAAUCAACAUUAGGAUGUUUUCAUGAAAUAGCAUCCUUAUACUUCUUUGAGCUUGAUGUUAGUGGCUAGACUGAUUUCCCUUUGCUCUCCAACAGAGGAUUGAGCAUCA
B10: chr10:62094764:62094865:+|3pUTR|ENSG00000150347|msi1|FALSE|unique (ssRNA)
RNA: GGGAGUUCUACAGUCCGACGAUCGAUGAACUCCCCAACCCACUGUGCCCCUCCCGCAACACUACCAGUAGACUUUAGAACCAUAGUUAACUAAGUCUUUUACCUCUGAGAUACUUAAUUCUGGGAAAAUUGGUGACAAUUUUCCAACAGAGGAUUGAGCAUCA
B11: chrX:85861749:85861850:-|3pUTR|ENSG00000188419|msi1|FALSE|unique (ssRNA)
RNA: B7 RNA with C83U, C84A, C126U, C127A, C131U, C132A
B12: ENSG00000070961:be:win_4401|3pUTR|ENSG00000070961|bound_else_gene|NA|bound_elsewhere_windowed (ssRNA)
RNA: GGGAGUUCUACAGUCCGACGAUCGUUAUGACAUCUGUCCUAAUUAGUUUCUUAAAUACAUUUACUACUUAAUGGUUUUGAAGCAACUGUUUAAUUUUUAAAAUUUUUGAAAACUUGCUAAUAACCUUUUGUUCAGAAUUUAGUCAACAGAGGAUUGAGCAUCA
B13: chr10:99876058:99876159:-|3pUTR|ENSG00000107554|msi1|FALSE|bound_elsewhere (ssRNA)
RNA: GGGAGUUCUACAGUCCGACGAUCUUGAGCCUAAUGGAAGACUGGAUGUCUUUCUUCUUCAUCCAAGCACCCUAAUGACUGUUUAGUUACAUCCAUAGAUGCAGACAACAUAACACCUGUGACUUACUUGAAUUGGGAUAAGCCCAACAGAGGAUUGAGCAUCA
B14: ENSG00000107021:stop:overlap|stop_codon|ENSG00000107021|stop_codon|NA|stop_codon (ssRNA)
RNA: GGGAGUUCUACAGUCCGACGAUCACCCCAUCACAGAUGUCUGCCAGAUCCUGCAGAAAGCCAAGGAGCUCCAAGACUCAAAGUAGCCCGGCGGCAAGAGGCCCAUGUUCCGGAGAGAAGCCUCCCGACCCUGUGCCCUGGCUCCAACAGAGGAUUGAGCAUCA

biological target: MSI1 full-length (mouse, UniProt Q61474 1-362); assay: nsRBNS (natural sequence RNA bind-n-seq); RBNS binding buffer (assumed for nsRBNS): 25 mM Tris pH 7.5, 150 mM KCl, 3 mM MgCl2, 0.01% Triton X-100, 500 ug/ml BSA, 20 U/ml SUPERase-In, 4 C; UNK is unkempt and MSI1 is Musashi-1; names of the RNAs are library labels; protein concentration not given here; high values mean tight binding
Sequence (Q61474 whole entry): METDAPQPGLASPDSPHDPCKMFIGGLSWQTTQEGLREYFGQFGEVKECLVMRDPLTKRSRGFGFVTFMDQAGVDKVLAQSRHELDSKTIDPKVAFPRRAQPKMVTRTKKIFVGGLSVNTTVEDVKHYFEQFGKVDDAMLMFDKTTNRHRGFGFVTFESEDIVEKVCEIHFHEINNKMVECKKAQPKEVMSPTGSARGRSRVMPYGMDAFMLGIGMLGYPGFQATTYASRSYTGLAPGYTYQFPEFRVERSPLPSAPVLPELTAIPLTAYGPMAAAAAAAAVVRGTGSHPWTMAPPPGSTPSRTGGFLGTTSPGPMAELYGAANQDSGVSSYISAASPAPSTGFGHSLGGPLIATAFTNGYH

Binder	binding signal [enrichment R]
B1	70
B2	0.605
B3	0.478
B4	0.406
B5	0.605
B6	18.5
B7	0.789
B8	71.2
B9	0.275
B10	12.5
B11	54.6
B12	3.8
B13	0.725
B14	0.38
